High-throughput results deposited in PubChem by National Center for Advancing Translational Sciences (NCATS).
TRHR ag = qHTS for Small Molecule Agonists and Allosteric Enhancers of Human TRH Receptor: Primary Screen for Agonists | Thyrotropin-releasing hormone receptor (Homo sapiens), P34981 | TRHR cells, calcium flux fluo-8, FDSS agonist mode | activation, % at 2 µM | actives 0.18% (n = 360,000) | AID 493084, 2011; further: 0% is about no effect
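In this calcium-flux screen, cells bearing human TRHR are dye-loaded with fluo-8, baselined for 10 cycles, then exposed to library compounds; positive kinetic calcium responses during the agonist phase mark hits, with TRH as control.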
D1 antag = Antagonist of Human D 1 Dopamine Receptor: qHTS; D(1A) dopamine receptor (Homo sapiens), P21728; HEK293 TREx D1 cells, calcium flux, dopamine EC80; active compounds read low; activity change, negative = inhibition, % at 10 µM; actives 3.2% (n = 360,000); in the data active means activity change below about -30%; further: on the % scale 0 is the no-effect control and ±100 the full control effect
Target sequence (P21728 whole entry, looked up): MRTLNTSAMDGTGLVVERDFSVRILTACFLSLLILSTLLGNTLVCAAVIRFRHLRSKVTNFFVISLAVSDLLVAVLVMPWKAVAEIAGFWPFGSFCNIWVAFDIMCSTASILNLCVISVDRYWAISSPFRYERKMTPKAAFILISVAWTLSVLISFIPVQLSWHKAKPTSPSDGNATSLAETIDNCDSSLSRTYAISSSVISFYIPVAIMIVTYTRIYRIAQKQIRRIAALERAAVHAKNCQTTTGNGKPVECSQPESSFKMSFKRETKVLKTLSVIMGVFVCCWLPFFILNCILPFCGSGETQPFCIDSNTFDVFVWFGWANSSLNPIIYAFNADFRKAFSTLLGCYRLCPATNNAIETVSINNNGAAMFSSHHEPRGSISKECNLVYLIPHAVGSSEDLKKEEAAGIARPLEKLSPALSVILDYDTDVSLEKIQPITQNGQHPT
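After overnight tetracycline induction at 30 C, force-coupled D1 HEK293 cells took up a no-wash calcium dye at room temperature. Compounds were added and monitored 180 s, and the response to EC80 dopamine was then recorded.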
USP1 inh = Inhibitors of USP1/UAF1: Primary Screen | recombinant USP1/UAF1, Ub-Rhodamine cleavage fluorescence | actives 0.23% (n = 390,000) | Potency, µM (top dose mostly 57.1 µM), for the others: top-dose activity change, negative = inhibition, usual class: inhibitors | AID 743255, 2014; active means well fitted inhibition curve with a large enough effect; inconclusive means small, poorly fitted or top-dose-only effect; inactive means no such curve, though single readings can be large or run the other way; further: potency means the concentration at half of the fitted maximal effect; on the % scale 0 is the no-effect control and ±100 the full control effect; nearly all actives have a fitted effect of over 60% in size
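High-throughput fluorogenic screen: 1nM USP1/UAF1 complex, Ub-Rho substrate 150nM final, 50mM HEPES pH 7.8 with 0.5mM EDTA, 0.1 mg/ml BSA, 1mM TCEP and 0.01% Tween-20.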
D1 ag = Allosteric Agonists of the Human D1 Dopamine Receptor: qHTS; AID 504660, 2011; D(1A) dopamine receptor (Homo sapiens), P21728; actives 1% (n = 360,000); HEK293 T-REx D1 cells, calcium flux, agonist mode; activation, % at 2 µM; further: 0% is about no effect
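Tetracycline-induced HEK293 TREx D1 cells, force-coupled to calcium signalling, were dye-loaded with a no-wash calcium kit. Compound was pin-added after a 10 s baseline. Fluorescence was read kinetically at 1 cycle/s for 180 s, with calcium rises flagged as agonism.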
TRHR PAM = qHTS for Small Molecule Agonists and Allosteric Enhancers of Human TRH Receptor: Primary Screen for Enhancers; enhancement, % at 2 µM; actives 0.66% (n = 360,000); TRHR cells, fluo-8 calcium fluorescence, EC20 TRH enhancement; AID 493056, 2011; in the data active means enhancement above about 30%; further: 0% is about no effect
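TRHR-expressing cells loaded with fluo-8 calcium dye were read kinetically (ex 480/em 530) during compound addition, then stimulated with an EC20 of TRH (10 nM final). Enhancement of the Gq-mediated intracellular calcium response was scored.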
D1 PAM = Potentiators of Human D1 Dopamine Receptor: qHTS | D(1A) dopamine receptor (Homo sapiens), P21728 | HEK293 TREx D1 cells, calcium flux, dopamine EC20 potentiation | potentiation, % at 10 µM | actives 0.036% (n = 360,000) | AID 504651, 2011; in the data active means potentiation above about 30%; further: 0% is about no effect
Starred values were filed as active, the others as inactive. Shown are actives, neighbours in structure and some others; about 4.4% of the full set was active somewhere. Unless noted, no stated cut-off is given here; in the data, active means activation above about 30%; inactive means the rest.

Screening CC(=O)N1CCCc2cc(S(=O)(=O)NCc3cccc(C)c3)ccc21 returned TRHR ag 0, D1 antag -24, USP1 inh inconclusive, D1 ag 9, TRHR PAM -1 and D1 PAM -1.
Screening COc1cc(F)c(S(=O)(=O)N2CCN(S(=O)(=O)c3ccc4c(c3)OCCO4)CC2)c(F)c1 returned TRHR ag 2, D1 antag 20, D1 ag 5, TRHR PAM 2 and D1 PAM -2.
O=C1c2ccccc2C(=O)N1CCSC(=S)N1CCOCC1 was read as TRHR ag 0, D1 antag -4, USP1 inh -12%, D1 ag 6, TRHR PAM 41* and D1 PAM 3.
O=C(CCS(=O)(=O)c1cccc2nonc12)Nc1ccc(F)cc1F was read as TRHR ag 0, D1 antag 10, USP1 inh -20%, D1 ag 7, TRHR PAM -4 and D1 PAM -4.
`CCOC(=O)c1c2c(n(-c3ccc(OC)cc3)c1C)C(=O)C(=O)c1ccccc1-2` gave USP1 inh 1.8µM*.
Screening c1ccc(-n2nnnc2-n2ccnc2)cc1 returned TRHR ag 2, D1 antag -97*, USP1 inh -9%, D1 ag 1, TRHR PAM 4 and D1 PAM 0.
Screening CCC/C(=N\NC(=O)c1csc(C)c1C)c1cccs1 returned TRHR ag 0, D1 antag 6, USP1 inh 9%, D1 ag 2, TRHR PAM 35* and D1 PAM -14.
Screening COc1cc(CCC(=O)OCC(=O)Nc2ccc(F)cc2F)cc(OC)c1OC returned TRHR ag 0, D1 antag -48*, USP1 inh -7%, D1 ag 16, TRHR PAM 12 and D1 PAM -2.
`COc1ccc(-c2cc(=O)c3cc(OCC(=O)OC(C)C)ccc3o2)cc1` gave TRHR ag -2, D1 antag -60*, USP1 inh -19%, D1 ag 19, TRHR PAM 1 and D1 PAM -1.
`COC(=O)CCC(=O)OC1(C)C(=O)C2=CN(C3CC3)C(c3ccc(OC)cc3)=CC2=C(Br)C1=O` (centres undefined) gave USP1 inh 22µM*.
Screening NC(=O)c1c(NC(=O)c2ccccc2C(=O)O)sc2c1CCCC2 returned TRHR ag 0, D1 antag 5, USP1 inh -9%, D1 ag 2, TRHR PAM -12 and D1 PAM -4.
For CCc1ccc(NCc2cc3ccc(OC)cc3n(CC(=O)Nc3cccc(Cl)c3C)c2=O)cc1 the results were TRHR ag 0, D1 antag 25, USP1 inh -32%, D1 ag 2, TRHR PAM 1 and D1 PAM 1.
COC(=O)c1ccc(NC(=S)N2CCN(Cc3cccc(C)c3)CC2)cc1 was read as USP1 inh -26%.
C=C(C)Cn1c(NCCOC)nc2c1c(=O)[nH]c(=O)n2C was read as TRHR ag 0, D1 antag -40*, USP1 inh 1%, D1 ag -1, TRHR PAM -3 and D1 PAM 4.
For CC(=O)c1cn(-c2ccc(Cl)cc2)c(=O)[nH]c1=O the results were TRHR ag 0, D1 antag -32*, USP1 inh -26%, D1 ag 0, TRHR PAM -5 and D1 PAM -1.
`CC(=O)c1cccc(NC(=O)COc2nsnc2N2CCOCC2)c1` gave TRHR ag 1, D1 antag -35*, USP1 inh -9%, D1 ag 6, TRHR PAM -3 and D1 PAM -5.
Cc1ccc(NC(=O)Cn2cc(S(=O)(=O)N3CCCC3)c(S(=O)(=O)N3CCCC3)c2)c(C)c1 was read as TRHR ag 0, D1 antag -9, USP1 inh -14%, D1 ag 2, TRHR PAM -2 and D1 PAM -8.
For COc1ccc(OC)c(NC(=O)c2cn3c4c(ccc(Cl)c4c2=O)OC(C)C3)c1 (centres undefined) the results were TRHR ag 1, D1 antag 6, USP1 inh -2%, D1 ag 0, TRHR PAM 11 and D1 PAM -1.
For COc1ccc(NC(=O)N(C)C[C@H]2Oc3ccc(NC(=O)CCN4CCOCC4)cc3C(=O)N([C@@H](C)CO)C[C@H]2C)cc1 the results were USP1 inh 5µM*.
`Cc1cc(C)cc(OCC(=O)N2N=C(C(F)(F)F)CC2(O)C(C)(C)C)c1` (centres undefined) gave TRHR ag 0, D1 antag -12, USP1 inh -11%, D1 ag 34*, TRHR PAM 6 and D1 PAM -6.
For COc1nc(N2CCOCC2)nc(C)c1[N+](=O)[O-] the results were TRHR ag 0, D1 antag 7, USP1 inh 1%, D1 ag 2, TRHR PAM 3 and D1 PAM -1.
Cc1ccc(-c2cc3nc(C)cc(C)n3n2)cc1 was read as TRHR ag -1, D1 antag 1, USP1 inh -8%, D1 ag 1, TRHR PAM 2 and D1 PAM 0.
`COc1cc(/C=C(/C#N)C(=O)Nc2ccc(C)cc2)ccc1Oc1nc(Cl)ncc1F` gave TRHR ag -1, D1 antag -31*, USP1 inh -12%, D1 ag 7, TRHR PAM -8 and D1 PAM -5.
For Cc1oc2ncn(C)c(=O)c2c1C(=O)N1CCN(c2ccccc2)CC1 the results were TRHR ag 0, D1 antag 14, USP1 inh inconclusive, D1 ag 0, TRHR PAM 0 and D1 PAM -2.
Screening O=C(Nc1nc(-c2ccc(-c3ccccc3)cc2)cs1)c1cc([N+](=O)[O-])ccc1N1CCOCC1 returned TRHR ag -3, D1 antag -36*, USP1 inh -9%, D1 ag 0, TRHR PAM -3 and D1 PAM -7.
